Experimental data published in PubChem BioAssay (Tox21).
Inconclusive results are not listed. Calls of active or inactive are those of the source. Unless noted, calls follow the shape of the dose curve; as a rule, active = well fitted curve in the direction sought with a large enough effect in the repeat runs; inconclusive = weak or mixed curves; inactive = no such curve, though single readings can be large; an effect the other way counts as inactive or inconclusive.

Key:
[1] = target: Thyrotropin receptor (Homo sapiens) (UniProt P16473); assay: qHTS assay to identify small molecule agonists of the thyroid stimulating hormone receptor (TSHR) signaling pathway (AID 1224843; calls by dose curve; also: nearly all actives have a fitted effect of over 45% in size)
Sequence of Thyrotropin receptor (Homo sapiens) (P16473 whole entry, looked up): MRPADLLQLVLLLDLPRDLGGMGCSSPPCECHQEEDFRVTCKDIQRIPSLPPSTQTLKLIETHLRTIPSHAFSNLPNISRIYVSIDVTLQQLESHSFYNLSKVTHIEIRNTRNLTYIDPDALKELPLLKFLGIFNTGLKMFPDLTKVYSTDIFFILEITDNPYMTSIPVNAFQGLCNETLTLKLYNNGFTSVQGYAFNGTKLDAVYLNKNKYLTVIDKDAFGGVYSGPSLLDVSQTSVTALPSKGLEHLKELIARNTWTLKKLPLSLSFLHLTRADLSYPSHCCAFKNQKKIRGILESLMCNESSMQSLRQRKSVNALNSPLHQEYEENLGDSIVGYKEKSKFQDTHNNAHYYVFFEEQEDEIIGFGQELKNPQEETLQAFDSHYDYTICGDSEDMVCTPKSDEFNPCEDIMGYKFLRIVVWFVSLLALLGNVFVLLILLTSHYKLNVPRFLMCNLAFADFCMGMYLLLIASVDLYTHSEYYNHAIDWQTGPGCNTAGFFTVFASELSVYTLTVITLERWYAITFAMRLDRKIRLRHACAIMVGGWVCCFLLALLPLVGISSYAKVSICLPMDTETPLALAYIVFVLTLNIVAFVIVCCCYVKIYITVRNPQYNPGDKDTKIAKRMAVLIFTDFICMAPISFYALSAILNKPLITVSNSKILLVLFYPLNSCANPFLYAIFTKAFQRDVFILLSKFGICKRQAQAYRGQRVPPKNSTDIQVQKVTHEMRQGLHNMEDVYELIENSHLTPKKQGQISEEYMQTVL
Outline: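 TSHR-expressing HEK293 cells (800 per well) were exposed to compounds for 30 min at room temperature. cAMP was then detected by HTRF competition with cAMP-d2 and anti-cAMP cryptate, read after 1 h at room temperature. Fifteen concentrations, triplicate.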

[2] = qHTS assay to identify small molecule agonists of the hypoxia (HIF-1) signaling pathway - cell viability counter screen (AID 1224844; calls by dose curve; also: nearly all actives have a fitted effect of over 50% in size)
Outline: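 HRE-bla ME-180 cells, 2,000/well in 0.5% dialyzed FBS medium, treated 17 h at 37C with compounds. Viability read in the same wells as the bla reporter, by CellTiter-Glo luminescence after 30 min at room temperature.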

[3] = qHTS assay to identify small molecule agonists of the hypoxia (HIF-1) signaling pathway (AID 1224846; active = well fitted activation curve with a large enough effect in the signal ratio in the repeat runs, not every such curve was filed as active; the % refers to the signal ratio)
Outline: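 HRE-bla ME-180 beta-lactamase reporter cells in medium with 0.5% dialyzed FBS, pre-incubated 5 h then exposed to compounds 17 h at 37C, 5% CO2; reporter induction read with CCF4-AM FRET substrate.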

[4] = qHTS assay to identify small molecule agonists of H2AX - cell viability counter screen (AID 1224847; calls by dose curve; also: top concentration of the series differs between compounds; nearly all actives have a fitted effect of over 30% in size)
Outline: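 Compounds tested at 15 concentrations were incubated 3 hr at 37C with wild-type CHO-K1 cells; cellular ATP-based luminescence (CellTiter-Glo) indicated viability.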

[5] = qHTS RealTime-Glo MT Cell Viability Assay in HepG2 cells - 24 hour (AID 1224867); also: nearly all actives have a fitted effect of over 50% in size
Outline: (§1)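 Tox21 10K library screened in qHTS format on HepG2 cells carrying RealTime-Glo reagents. Compounds were added after a 5 h preincubation, and the luminescent signal from continuous culture was measured repeatedly during 40 h treatment.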

[6] = A CellTox Green Cytotoxicity Assay to monitor cytotoxicity in HEK293 cells - 0 hour (AID 1224869); also: nearly all actives have a fitted effect of over 50% in size
Outline: (§2)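 HEK293 cells, 600/well, were preincubated 5 hours and then exposed to compounds at 37 C for up to 40 hours. A cell-impermeant cyanine dye staining dead-cell DNA was read by fluorescence at 0, 8, 16, 24, 32 and 40 h time points.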

[7] = qHTS RealTime-Glo MT Cell Viability Assay in HepG2 cells - 40 hour (AID 1224870); also: nearly all actives have a fitted effect of over 50% in size
Outline: (§3)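 HepG2 cells mixed with RealTime-Glo MT reagents (NanoLuc plus cell-permeant prosubstrate) were seeded at 600 cells/well, incubated 5 h at 37 C/5% CO2, then pinned with compounds in DMSO; nonlytic luminescence tracked viability during 40 h treatment.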

[8] = A CellTox Green Cytotoxicity Assay to monitor cytotoxicity in HEK293 cells - 40 hour (AID 1224871); also: nearly all actives have a fitted effect of over 45% in size
Outline: as §2

[9] = qHTS RealTime-Glo MT Cell Viability Assay in HEK293 cells - 16 hour (AID 1224872)
Outline: (§4)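 Luminescence generated by NanoLuc from substrate produced by living HEK293 cells served as the viability signal. Each value reflects the reading at its stated time point during continuous 40 h compound exposure at 37 C.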

[10] = qHTS RealTime-Glo MT Cell Viability Assay in HepG2 cells - 8 hour (AID 1224873); also: nearly all actives have a fitted effect of over 55% in size
Outline: as §3

[11] = A CellTox Green Cytotoxicity Assay to monitor cytotoxicity in HEK293 cells - 24 hour (AID 1224875); also: series mostly up to about 77 µM; nearly all actives have a fitted effect of over 45% in size
Outline: as §2

[12] = A CellTox Green Cytotoxicity Assay to monitor cytotoxicity in HepG2 cells - 16 hour (AID 1224876); also: nearly all actives have a fitted effect of over 45% in size
Outline: (§5)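 HepG2 cells, 600/well, preincubated 5 h with CellTox Green dye, then exposed to Tox21 compounds in DMSO at 37 C for up to 40 h. Dead-cell DNA fluorescence read at the indicated time point.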

[13] = qHTS RealTime-Glo MT Cell Viability Assay in HepG2 cells - 32 hour (AID 1224877); also: nearly all actives have a fitted effect of over 55% in size
Outline: as §1

[14] = A CellTox Green Cytotoxicity Assay to monitor cytotoxicity in HepG2 cells - 24 hour (AID 1224878); also: nearly all actives have a fitted effect of over 45% in size
Outline: as §5

[15] = A CellTox Green Cytotoxicity Assay to monitor cytotoxicity in HepG2 cells - 40 hour (AID 1224879); also: nearly all actives have a fitted effect of over 40% in size
Outline: as §5

[16] = qHTS RealTime-Glo MT Cell Viability Assay in HEK293 cells - 32 hour (AID 1224868)
Outline: as §4

[17] = qHTS RealTime-Glo MT Cell Viability Assay in HEK293 cells - 40 hour (AID 1224874); settings: RealTime-Glo luminescence; max response: hits give low values; also: nearly all actives have a fitted effect of over 50% in size
Outline: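 600 cells/well were plated with the nonlytic NanoLuc/prosubstrate reagent, pre-incubated 5 h, then given 23 nL of compound in DMSO. Incubation at 37 C for 40 h, with luminescence from viable-cell-reduced substrate read repeatedly from 0 h.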
% is scaled to controls: 0 for no effect and ±100 for the full control effect.

O=C(NC(=O)c1c(F)cccc1F)Nc1cc(Cl)c(F)c(Cl)c1F
inactive: Potency [1] | Potency [2] | outcome [3] | Potency [4] | Potency [5] | outcome [6] | Potency [7] | Potency [8] | Potency [9] | outcome [10] | Potency [11] | Potency [12] | Potency [13] | Potency [14] | Potency [15]

COc1cc(CCN)cc(OC)c1OC
inactive: Potency [1] | Potency [2] | outcome [3] | Potency [4] | Potency [5] | Potency [16] | outcome [6] | Potency [7] | Potency [8] | Potency [9] | outcome [10] | max response [17] -4.29% | Potency [11] | Potency [12] | Potency [13] | Potency [14] | Potency [15]

CCN1CCCC1CNC(=O)C(O)(c1ccccc1)c1ccccc1 (stereo not given)
inactive: Potency [1] | Potency [2] | outcome [3] | Potency [4] | Potency [5] | outcome [6] | Potency [7] | Potency [8] | Potency [9] | outcome [10] | max response [17] -2.61% | Potency [11] | Potency [12] | Potency [13] | Potency [14] | Potency [15]

CCOP(=S)(OCC)SCCl
inactive: Potency [1] | Potency [2] | outcome [3] | Potency [4] | Potency [5] | Potency [16] | outcome [6] | Potency [7] | outcome [10] | max response [17] -0.801% | Potency [11] | Potency [12] | Potency [13] | Potency [14] | Potency [15]

CC(C)(C)C(=O)Cl
inactive: Potency [1] | Potency [2] | outcome [3] | Potency [4] | Potency [5] | Potency [16] | outcome [6] | Potency [7] | Potency [8] | Potency [9] | outcome [10] | max response [17] -0.811% | Potency [11] | Potency [12] | Potency [13] | Potency [14]

CC(C)(N)Cc1ccc(Cl)cc1
inactive: Potency [1] | Potency [2] | outcome [3] | Potency [4] | Potency [5] | Potency [16] | outcome [6] | Potency [7] | Potency [8] | Potency [9] | outcome [10] | Potency [11] | Potency [12] | Potency [13] | Potency [14] | Potency [15]

Cc1cc(OC(=O)N(C)C)nn1C(=O)N(C)C
inactive: Potency [1] | Potency [2] | Potency [4] | Potency [5] | Potency [16] | outcome [6] | Potency [7] | Potency [8] | outcome [10] | max response [17] 2% | Potency [11] | Potency [12] | Potency [13] | Potency [14] | Potency [15]

CCOP(=S)(OCC)Oc1ccc(Cl)cc1Cl
inactive: Potency [1] | Potency [2] | outcome [3] | Potency [5] | Potency [16] | outcome [6] | Potency [7] | Potency [8] | Potency [9] | outcome [10] | max response [17] 2.64% | Potency [11] | Potency [12] | Potency [13] | Potency [14]
